Data taken from PubChem BioAssay (Tox21).
Calls of active or inactive are those of the source. Calls come from the whole dose curve; as a rule, active = well fitted activation curve with a large enough effect in the repeat runs; inconclusive = weak or mixed curves; inactive = flat fitted curve, though single readings scatter.

Test: A CellTox Green Cytotoxicity Assay to monitor cytotoxicity in HEK293 cells - 0 hour (AID 1224869); note: nearly all actives have a fitted effect of over 50% in size
Settings: CellTox Green fluorescence; series mostly up to 76.8 µM
From the text: National Center for Advancing Translational Sciences [NCATS]
NIH Chemical Genomics Center [NCGC]
U.S. Environmental Protection Agency [EPA]
National Institutes of Environmental Health Sciences [NIEHS]
National Toxicology Program [NTP]
Cell-based models are critical for drug discovery. Determining the natural cytotoxic effects resulting from test compounds is an essential research activity. A CellTox Green Cytotoxicity Assay to monitor cytotoxicity in real time of continues cell culture during 40 hours of the compound treatment was used to screen Tox21 10K library compounds in Hek293 cells. CellTox Green Cytotoxicity Assay is a nonlytic, homogeneous, biofluorescent method to measure cytotoxicity in cell culture after experimental manipulation. The assay system uses a proprietary asymmetric cyanine dye that is excluded from viable cells but preferentially stains the dead cell's DNA. […] Viable cells produce no appreciable increases in fluorescence. Therefore, the fluorescence signal produced by the binding interaction with dead cell DNA is proportional to cytotoxicity.
The mixture of Hek293 cell suspension and reagents were dispensed at 600cells/6 ul/well in 1536-well tissue culture treated black solid bottom plates using a Multidrop dispenser. After the assay plates were incubated at a 37 C/5% CO2 incubator for 5 hours, 23 nL of compounds dissolved in DMSO, positive and negative controls was transferred to the assay plate by a pintool work station. The plates were incubated at 37 C for 40 hours. The fluorescence intensity were measured at 0h, 8h, 16h, 24h, 32h and 40h time points using ViewLux plate reader during compound treatment.

Row | Compound | outcome
1 | COC(=O)CCCC(=O)OC | inactive
2 | CN(C)c1ccc(Cc2ccc(N(C)C)cc2)cc1 | inactive
3 | CCCCCCCO | inactive
4 | CCOC(=O)c1ccc(N)cc1 | inactive
5 | CCCCCCCCCCN | inactive
6 | C=C(C)C(=O)OCC(C)C | inactive
7 | CC1(C)S[C@@H]2[C@H](NC(=O)COc3ccccc3)C(=O)N2[C@H]1C(=O)O | inactive
8 | CC(=O)OC1CC(C)OC(C)O1 (stereo not given) | inactive
9 | NCCN1CCNCC1 | inactive
10 | c1ccc(Oc2ccccc2)cc1 | inactive
11 | CC(=O)OCc1ccco1 | inactive
12 | CCOCC(=O)O | inactive
13 | CC(C)(C)c1cc(Cc2cc(C(C)(C)C)c(O)c(C(C)(C)C)c2)cc(C(C)(C)C)c1O | inactive
14 | Cc1ccc(S(=O)(=O)N=C=O)cc1 | inactive
15 | CCOC(=O)n1ccn(C)c1=S | inactive
16 | CCCCCCCCCCO | inactive
17 | CC(=O)c1ccc(O)cc1 | inactive
18 | COc1ccc([N+](=O)[O-])cc1N | inactive
19 | CC(=O)CC(C)(C)O | inactive
20 | CC(C)c1cccc(C(C)C)c1 | inactive

Row | Compound | outcome
21 | CN(C)CCOC(=O)COc1ccc(Cl)cc1 | inactive
22 | COC(=O)c1cccnc1 | inactive
23 | CCO[Si](CCC#N)(OCC)OCC | inactive
24 | CCCCCCCCCCCCCCCC(=O)OC(C)C | inactive
25 | CCO[Si](CCCN)(OCC)OCC | inactive
26 | NCCNCCN | inactive
27 | O=S(=O)(O)c1ccc(N=Nc2c(O)ccc3cc(S(=O)(=O)O)ccc23)cc1 | inactive
28 | CC1(C)OC[C@@H]2O[C@@]3(C(=O)O)OC(C)(C)O[C@H]3[C@@H]2O1 | inactive
29 | O=C(O)c1ccc(C(=O)O)c(C(=O)O)c1 | inactive
30 | CCCCCCCCCCCCCCCCO | inactive
31 | C=C(C)[C@H]1CC=C(C)C(=O)C1 | inactive
32 | C=Cc1ccc(C)cc1 | inactive
33 | C=CC(=O)OCCC(=O)O | inactive
34 | O=S(=O)(O)c1ccccc1 | inactive
35 | COCCCN | inactive
36 | CC(=O)OCCOC(C)=O | inactive
37 | O=C(O)c1ccc(S(=O)(=O)N(Cl)Cl)cc1 | inactive
38 | CCc1ccccc1CC | inactive
39 | CC(=O)OCc1ccccc1 | inactive
40 | O=[N+]([O-])c1ccc2nc[nH]c2c1 | inactive
